Measured values as given in PubChem BioAssay AID1159580 (chemical genetic matrix, 2015).
Screen size: about 5,500 compounds; about 2,000 (36%) were called active. Roughly 18% stayed inconclusive and do not appear here. No stated cut-off is given here; in the data, active means normalized growth mostly below about 0.91 (no sharp cut-off); inconclusive means no clear call, values can overlap the other calls; inactive means mostly above about 0.92. This is one part of the list.

Assay: chemical genetic growth profiling, strain panel (AID 1159580);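 further: tested at 20 µM; growth read once vehicle control cultures reached saturation at 30 °C; 1 = growth at the plate median or of vehicle wells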
Conditions: S. cerevisiae deletion strains, growth OD

Measured: normalized growth

C[C@H]1CC[C@@H](C(C)(C)O)CC2=C1CC[C@@H]2C
inactive: locus YAL021C, strain ccr4, stronger effect = lower value 1 | locus YAL026C, strain drs2, stronger effect = lower value 0.984 | locus YAL030W, strain snc1, stronger effect = lower value 0.995 | locus YBL061C, strain skt5, stronger effect = lower value 0.985 | locus YBR009C, strain hhf1, stronger effect = lower value 0.914 | locus YBR023C, strain chs3, stronger effect = lower value 0.959 | locus YBR171W, strain sec66, stronger effect = lower value 0.978 | locus YBR231C, strain swc5, stronger effect = lower value 1.01 | locus YBR279W, strain paf1, stronger effect = lower value 0.996 | locus YCL011C, strain gbp2, stronger effect = lower value 0.982 | locus YCL016C, strain dcc1, stronger effect = lower value 0.976 | locus YCL061C, strain MRC1, stronger effect = lower value 0.995 | locus YCL069W, strain vba3, stronger effect = lower value 0.997 | locus YCR088W, strain abp1, stronger effect = lower value 0.993 | locus YDL005C, strain med2, stronger effect = lower value 0.998 | locus YDL040C, strain nat1, stronger effect = lower value 0.983 | locus YDR001C, strain nth1, stronger effect = lower value 0.988 | locus YDR069C, strain doa4, stronger effect = lower value 0.981 | locus YDR137W, strain rgp1, stronger effect = lower value 0.91 | locus YDR159W, strain sac3, stronger effect = lower value 0.912 | locus YDR297W, strain sur2, stronger effect = lower value 0.988 | locus YDR334W, strain swr1, stronger effect = lower value 1.01 | locus YDR335W, strain msn5, stronger effect = lower value 0.992 | locus YEL003W, strain gim4, stronger effect = lower value 0.984 | locus YEL037C, strain rad23, stronger effect = lower value 0.994 | locus YEL061C, strain CIN8 (second series), stronger effect = lower value 1 | locus YER015W, strain faa2, stronger effect = lower value 1.01 | locus YER016W, strain bim1, stronger effect = lower value 0.967 | locus YER111C, strain swi4, stronger effect = lower value 0.984 | locus YER155C, strain BEM2 (second series), stronger effect = lower value 0.927 | locus YFR010W, strain ubp6, stronger effect = lower value 0.962 | locus YGL167C, strain pmr1, stronger effect = lower value 0.985 | locus YGL173C, strain kem1, stronger effect = lower value 0.961 | locus YGL227W, strain vid30, stronger effect = lower value 0.999 | locus YGL240W, strain doc1, stronger effect = lower value 0.934 | locus YGL253W, strain hxk2, stronger effect = lower value 1 | locus YHR013C, strain ard1, stronger effect = lower value 0.999 | locus YHR027C, strain rpn1, stronger effect = lower value 0.994 | locus YHR142W, strain chs7, stronger effect = lower value 0.884 | locus YJL092W, strain hpr5, stronger effect = lower value 0.995 | locus YJL095W, strain BCK1 (second series), stronger effect = lower value 0.99 | locus YJL095W, strain BCK1, stronger effect = lower value 0.9 | locus YJL115W, strain asf1, stronger effect = lower value 0.994 | locus YJL129C, strain trk1, stronger effect = lower value 0.983 | locus YJL154C, strain vps35, stronger effect = lower value 0.992 | locus YJL164C, strain tpk1, stronger effect = lower value 0.965 | locus YJL166W, strain qcr8, stronger effect = lower value 0.948 | locus YJL187C, strain SWE1, stronger effect = lower value 0.987 | locus YJR066W, strain TOR1, stronger effect = lower value 0.92 | locus YKL160W, strain elf1, stronger effect = lower value 0.979 | locus YKR026C, strain gcn3, stronger effect = lower value 0.97 | locus YKR091W, strain srl3, stronger effect = lower value 0.993 | locus YLL001W, strain dnm1, stronger effect = lower value 0.991 | locus YLL026W, stronger effect = lower value 0.978 | locus YLL041C, strain sdh2, stronger effect = lower value 0.993 | locus YLR027C, strain aat2, stronger effect = lower value 0.979 | locus YLR221C, strain rsa3, stronger effect = lower value 0.924 | locus YLR258W, strain gsy2, stronger effect = lower value 0.971 | locus YLR320W, strain mms22, stronger effect = lower value 0.896 | locus YLR342W, strain FKS1, stronger effect = lower value 0.989 | locus YLR357W, strain rsc2, stronger effect = lower value 0.893 | locus YLR370C, strain arc18, stronger effect = lower value 0.987 | locus YLR384C, strain iki3, stronger effect = lower value 0.995 | locus YML120C, strain ndi1, stronger effect = lower value 0.972 | locus YMR058W, strain fet3, stronger effect = lower value 0.993 | locus YMR125W, strain sto1, stronger effect = lower value 0.977 | locus YMR129W, stronger effect = lower value 0.986 | locus YMR205C, strain PFK2, stronger effect = lower value 0.896 | locus YMR231W, strain pep5, stronger effect = lower value 0.999 | locus YNL071W, strain lat1, stronger effect = lower value 0.952 | locus YNL183C, strain NPR1, stronger effect = lower value 0.869 | locus YNL209W, strain ssb2, stronger effect = lower value 0.995 | locus YNL248C, strain rpa49, stronger effect = lower value 0.983 | locus YNL322C, strain KRE1 (second series), stronger effect = lower value 0.987 | locus YNR049C, strain mso1, stronger effect = lower value 0.995 | locus YOR001W, strain rrp6, stronger effect = lower value 0.958 | locus YOR070C, strain gyp1, stronger effect = lower value 0.978 | locus YOR080W, strain dia2, stronger effect = lower value 1 | locus YOR083W, strain WHI5, stronger effect = lower value 0.975 | locus YOR106W, strain vam3, stronger effect = lower value 0.972 | locus YOR265W, strain rbl2, stronger effect = lower value 0.983 | locus YOR270C, strain vph1, stronger effect = lower value 0.97 | locus YOR290C, strain snf2, stronger effect = lower value 0.925 | locus YPL051W, strain arl3, stronger effect = lower value 0.979 | locus YPL078C, strain atp4, stronger effect = lower value 0.986 | locus YPL106C, strain sse1, stronger effect = lower value 0.889 | locus YPL240C, strain hsp82, stronger effect = lower value 1.01
active: locus YDR195W, strain ref2 0.822 | locus YDR392W, strain spt3, stronger effect = lower value 0.552 | locus YHR030C, strain SLT2, stronger effect = lower value 0.819 | locus YHR079C, strain IRE1, stronger effect = lower value 0.767 | locus YLR113W, strain HOG1, stronger effect = lower value 0.764 | locus YLR262C, strain YPT6 (second series), stronger effect = lower value 0.841 | locus YOR231W, strain MKK1, stronger effect = lower value 0.849 | locus YPL256C, strain CLN2, stronger effect = lower value 0.796
